Giardia kill = Giardia lamblia killing | AID 540267 | activity change, % at 7.66 µM, hits read low | 340,000 tested, 0.15% active | Giardia lamblia trophozoite viability; in the data active = activity change below about -80%; inconclusive = between about -30% and that limit;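 also: parasites exposed to compound for two days anaerobically before the ATP read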
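Compounds were tested on trophozoites seeded at 100 cells/well and held 48 hrs at 37 deg C anaerobically. An ATP-based luminescent kit measured the remaining live cells.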
TDP1 block = blocks human tyrosyl-DNA phosphodiesterase 1; Potency, µM (doses to about 130 µM), actives largely listed as inhibitors; 350,000 tested, 0.28% active; Q9NUW8; recombinant TDP1, AlphaScreen DNA substrate cleavage; also: nearly all actives have a fitted effect of over 40% in size
Target sequence (Q9NUW8 whole entry, looked up): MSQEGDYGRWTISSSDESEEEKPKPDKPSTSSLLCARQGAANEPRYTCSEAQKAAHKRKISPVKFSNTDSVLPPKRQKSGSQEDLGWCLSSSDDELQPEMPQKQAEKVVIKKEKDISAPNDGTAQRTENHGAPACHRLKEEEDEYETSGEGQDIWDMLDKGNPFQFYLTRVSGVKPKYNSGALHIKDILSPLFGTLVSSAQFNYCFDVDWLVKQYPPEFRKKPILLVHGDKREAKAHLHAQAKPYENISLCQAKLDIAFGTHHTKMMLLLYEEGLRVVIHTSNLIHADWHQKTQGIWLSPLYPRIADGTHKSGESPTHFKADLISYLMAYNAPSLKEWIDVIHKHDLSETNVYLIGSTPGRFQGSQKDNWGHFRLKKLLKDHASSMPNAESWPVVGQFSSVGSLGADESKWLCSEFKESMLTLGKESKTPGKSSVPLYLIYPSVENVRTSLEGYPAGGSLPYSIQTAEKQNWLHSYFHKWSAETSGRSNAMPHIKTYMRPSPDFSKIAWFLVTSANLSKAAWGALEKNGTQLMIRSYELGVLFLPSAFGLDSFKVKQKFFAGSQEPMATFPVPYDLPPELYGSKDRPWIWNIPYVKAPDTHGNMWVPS
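Tdp1 1 nM final; 15 min RT w/ cpd; substrate 15 nM, 5 min; beads 10 ug/ml, 10 min; AlphaScreen read. Neg ctrl: no enzyme.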
ELG1 DNA repair = inhibitors of ELG1-dependent DNA repair in HEK293T cells; HEK293T ELG1-luciferase reporter, luminescence, 16 h; DNA damage induced by 5-fluorouridine; Potency, µM (highest dose often 46.1 µM), hits mostly inhibitors; 330,000 tested, 2.3% active; AID 504467; also: nearly all actives have a fitted effect of over 55% in size
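5-Fluorouridine DNA damage + compound/DMSO, 2,000 cells/well, 16 h, 37 °C/5% CO2. ONE-Glo, 30 min RT, luminescence. Readout = decrease in reporter signal.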
TDP1 cell CPT = growth inhibition of DT40 Tdp1-/-;hTDP1 cells with camptothecin (screen for TDP1 inhibitors); 420,000 tested, 12% active; AID 686979; chicken DT40 Tdp1-/-;hTDP1 cells + 20 nM CPT, ATP luminescence, 48 h; Potency, µM (titrated, usually from 46.2 µM), actives largely listed as inhibitors; also: nearly all actives have a fitted effect of over 55% in size
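Cell growth measured by CellTiter-Glo luminescence after a minimum 48 h, 37 C compound exposure with 20 nM CPT in Tdp1-knockout DT40 cells stably expressing hTDP1, seeded 400/well; qHTS titration format.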
TDP1 cell noCPT = qHTS for Inhibitors of human tyrosyl-DNA phosphodiesterase 1 (TDP1): qHTS in cells in absence of CPT | 420,000 tested, 15% active | Potency, µM (top dose mostly 46.2 µM), hits mostly inhibitors | DT40 Tdp1-/- hTDP1 cells, no CPT, ATP luminescence, 48 h; also: nearly all actives have a fitted effect of over 55% in size
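No-CPT arm: Tdp1-/-;hTDP1 DT40 cells (400/well) plus compounds, incubated ≥48 hr at 37 °C. Readout CellTiter-Glo luminescence.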
IL-1B inflam inh = inflammasome signaling inhibition, IL-1 beta readout; THP-1 LPS/ATP IL-1B secretion, AlphaLISA, 16 h; active compounds read low; activity change, % at 57.5 µM; 360,000 tested, 4.7% active; AID 743279; in the data active = activity change below about -50%; inconclusive = mostly about -30% to -49%
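Secreted IL-1B measured by AlphaLISA bead assay after 16 h compound exposure of THP-1 cells; compounds (final up to 57.5 uM) added 1 h before LPS (250 ng/mL) and ATP (1.25 mM) stimulation; lower signal means less secretion.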
Numbers stand for hits; – = inactive; ? = inconclusive; · = not tested or not shown; [ ] = remark or other dose. Rows were chosen to be rich in hits. Some 19% of all compounds tested hit in one or more screens of this group. Unless noted, calls follow the shape of the dose curve; as a rule, active = well fitted curve in the direction sought with a large enough effect; inconclusive = small, poorly fitted or top-dose-only effect, or another doubt; inactive = no such curve, though single readings can be large; an effect the other way counts as inactive or inconclusive.

SMILES	Giardia kill	TDP1 block	ELG1 DNA repair	TDP1 cell CPT	TDP1 cell noCPT	IL-1B inflam inh
COc1cccc(-c2c(C(=O)N/N=C/c3sccc3C)nnn2-c2nonc2N)c1	–	–	?	–	–	-54.5
CCCCOc1ccc(OC(=O)c2cccnc2)cc1	–	–	–	20.6µM	16.4µM	–
CCOC(=O)N1CCN(Cc2cc(Cl)c3cccnc3c2O)CC1	–	–	3.7µM	0.82µM	0.46µM	–
O=C(NCc1ccc2c(c1)CCN2C(=O)c1ccncc1)c1ccccc1F	·	–	·	?	?	·
COc1ccc(-c2cnc3c(NC(C)=O)cc(-c4ccccc4OC)cn23)cc1OC	·	·	·	11.6µM	–	·
CCOc1ccc(NC(=O)CSc2oc(-c3ccc(F)cc3)nc2S(=O)(=O)c2ccc(C)cc2)cc1	·	–	·	5.8µM	6.5µM	·
Cc1ccc(-c2cccc(OC(=O)c3ccccc3F)c2)cc1	–	–	?	–	–	–
CCCCn1c(C)cc(C)c(S(=O)(=O)c2ccccc2C)c1=O	–	–	–	?	?	–
O=C(O)CC(c1ccc(F)cc1F)N1Cc2ccccc2C1=O (stereo not given)	–	·	–	–	–	–
Cc1ccc(C)c(NC(=O)C2CCCN(c3nc4ccccc4s3)C2)c1 (stereo not given)	·	–	·	?	?	·
CCOc1ccc(Sc2cc(C(=O)NCCc3ccc(OC)c(OC)c3)c3ccccc3n2)cc1	·	–	·	3.7µM	5.8µM	·
CC1(C(=O)NS(=O)(=O)Cc2ccccc2)CCN1C(=O)Cc1ccccc1 (stereo not given)	·	·	·	–	–	–
O=C(C[C@H]1C/C=C\C[C@@H](Cc2ccc(F)cc2)C(=O)O[C@H](c2ccccc2)CNC1=O)NCCO	–	–	–	?	?	–
Nc1ccc(C=C2C=Cc3ccccc32)cc1	–	·	·	–	–	-74
O=C1C=CC(=O)N1c1cccc2cccnc12	–	·	·	16µM	?	–
COC(=O)c1sccc1NC(=O)CC1C(=O)NCCN1C(=O)Nc1ccc(C(F)(F)F)cc1 (stereo not given)	–	·	?	?	?	–
CCn1c(=O)c2cc(C(=O)NCCN(C)C)sc2c2ccccc21	–	·	?	?	?	·
CCOC(=O)Cc1csc(NC(=O)CSc2nccn2C)n1	–	–	–	–	–	–
COC(=O)c1c(NC(=O)c2ccccc2OC)sc(C(=O)N2CCOCC2)c1C	–	–[0.0935 µM]	–	?	14.6µM	-60.5
O=C(NCc1cc(F)ccc1F)C1CCC(=O)N(C2CCCCCC2)C1 (stereo not given)	–	–	?	–	?	–
CCCCN(CC)CCCNC(=O)c1cc2c(=O)n(C)c3ccccc3c2n1C	–	–	?	?	?	-73.0
O=C(Nc1nc2ccccc2s1)C1CCN(S(=O)(=O)c2cc([N+](=O)[O-])ccc2Cl)CC1	?	–	–	15µM	15µM	–
COc1cccc(Cn2c(=O)c(-c3cccs3)nc3cnc(N4CCNCC4)nc32)c1	·	·	·	?	18.4µM	·
Cc1ccc(S(=O)(=O)N2CCC(C(=O)NNC(=O)C3CC3)CC2)cc1Cl	–	–	–	–	–	–
COC(=O)[C@]1(CC(C)C)N[C@H](c2ccc(SC3CCCCC3)c(OC)c2)[C@@H]2C(=O)N(C)C(=O)[C@@H]21	–	–	–	?	18µM	?
SMILES	Giardia kill	TDP1 block	ELG1 DNA repair	TDP1 cell CPT	TDP1 cell noCPT	IL-1B inflam inh
Cc1nn(C)c2c1c(C(F)(F)F)cc(=O)n2C(C)C(=O)NCCC(C)C (stereo not given)	·	–	·	16.4µM	?	·
O=C(OCc1ccc(C(=O)c2ccccc2)cc1)c1cccc(-c2nnc(-c3ccccc3)o2)c1	–	–	–	15.8µM	?	–
CCN(Cc1ccccc1)S(=O)(=O)c1ccc(C(=O)Nc2nnc(-c3ccccc3OC)o2)cc1	–	–	?	12µM	8.2µM	–
COc1cc2c(NC3CCN(C(C)C)CC3)nc(N3CCCN(C)CC3)nc2cc1OCCCN1CCCC1	·	·	·	5µM	3.5µM	·
C[C@@H]1C(c2ccc(F)cc2)=NN(c2ccccc2)[C@H]1C(=O)N1CCOC1=O	–	–	–	–	–	–
CCn1c(C)c(C)c2cc(C(=O)NCCc3ccco3)ccc21	–	–	–	–	–	?
c1ccsc1	·	–	·	·	·	·
CCOc1ccc(Br)cc1/C=N/O	–	–	·	–	–	–
O=C1c2ccccc2NC(c2ccccc2)N1Cc1ccco1 (stereo not given)	–	–	–	–	–	–
Cn1c(NCc2cccnc2)nc2c1c(=O)n(Cc1ccccc1F)c(=O)n2C	–	–	–	?	?	–
COc1ccc2nc(C)cc(N/N=C/c3ccc(F)cc3)c2c1	-81	·	?	1µM	0.92µM	-99
